Test results as given in publication PMC11574364.

Columns and labels:
Experiment in all cases: protein domain microarray probed with biotinylated miRNA; Domain array: 20 mM Tris-HCl pH 7.4, 200 mM KCl, 0.2 mM EDTA, 0.05% NP40, 2 ug/ul heparin, overnight 4 C. ORF array: PBS pH 7.0 with RNase inhibitor, 100 ng RNA; high values mean tight binding
Settings in all cases: ssRNA
[1] = target: RBM3 (Homo sapiens, UniProt P98179)
[2] = target: T1, RBM5 (Homo sapiens, UniProt P52756)
T1 sequence: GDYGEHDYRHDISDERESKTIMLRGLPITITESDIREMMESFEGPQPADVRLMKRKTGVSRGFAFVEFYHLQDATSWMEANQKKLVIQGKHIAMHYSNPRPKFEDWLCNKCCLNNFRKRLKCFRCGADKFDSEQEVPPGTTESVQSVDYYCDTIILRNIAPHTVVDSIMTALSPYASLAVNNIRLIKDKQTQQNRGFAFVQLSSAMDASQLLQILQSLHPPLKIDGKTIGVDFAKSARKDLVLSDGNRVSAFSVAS

[3] = target: T2, RKHD4(1-2) (Homo sapiens, UniProt A1L020)
T2 sequence: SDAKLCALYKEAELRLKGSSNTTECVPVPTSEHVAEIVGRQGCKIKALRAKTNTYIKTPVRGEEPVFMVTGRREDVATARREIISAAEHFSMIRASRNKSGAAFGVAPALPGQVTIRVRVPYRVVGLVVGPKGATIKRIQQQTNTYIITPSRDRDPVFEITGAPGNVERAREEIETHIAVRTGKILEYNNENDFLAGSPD

[4] = target: T3, SRP46 (Homo sapiens, UniProt Q9BRL6)
T3 sequence: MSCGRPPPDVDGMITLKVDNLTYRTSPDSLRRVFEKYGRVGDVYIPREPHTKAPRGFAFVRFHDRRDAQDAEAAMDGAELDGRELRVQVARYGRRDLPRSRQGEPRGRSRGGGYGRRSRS

[5] = target: PPIE (Homo sapiens, UniProt Q9UNP9)
PPIE, sequence (Q9UNP9 1-110): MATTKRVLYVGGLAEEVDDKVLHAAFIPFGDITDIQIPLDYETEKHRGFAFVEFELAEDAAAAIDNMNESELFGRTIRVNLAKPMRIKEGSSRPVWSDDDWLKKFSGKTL

[6] = target: RBMXL2 (Homo sapiens, UniProt O75526)
RBMXL2, sequence (O75526 1-110): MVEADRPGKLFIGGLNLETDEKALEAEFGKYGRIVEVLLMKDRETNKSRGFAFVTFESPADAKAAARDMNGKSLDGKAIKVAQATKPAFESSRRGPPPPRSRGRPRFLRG

[7] = target: T4, RBM7 (Homo sapiens, UniProt Q9Y580)
T4 sequence: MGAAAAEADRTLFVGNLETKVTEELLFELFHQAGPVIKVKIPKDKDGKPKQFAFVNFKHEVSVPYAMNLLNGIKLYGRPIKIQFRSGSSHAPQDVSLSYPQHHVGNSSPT

[8] = target: T5, RBM12B(4) (Homo sapiens, UniProt Q8IXT5)
T5 sequence: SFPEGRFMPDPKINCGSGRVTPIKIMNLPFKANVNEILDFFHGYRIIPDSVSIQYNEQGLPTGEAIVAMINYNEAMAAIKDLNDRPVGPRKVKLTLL

[9] = target: RED1(1)/ADARB1 (Homo sapiens, UniProt P78563)
[10] = target: KHDRBS1 (Homo sapiens, UniProt Q07666)
KHDRBS1, sequence (Q07666 85-210): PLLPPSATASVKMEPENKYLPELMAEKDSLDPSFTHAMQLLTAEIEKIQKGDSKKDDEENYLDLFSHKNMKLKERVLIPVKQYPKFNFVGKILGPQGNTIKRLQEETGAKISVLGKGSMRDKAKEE

[11] = target: T6, YTHDF3 (Homo sapiens, UniProt Q7Z739)
T6 sequence: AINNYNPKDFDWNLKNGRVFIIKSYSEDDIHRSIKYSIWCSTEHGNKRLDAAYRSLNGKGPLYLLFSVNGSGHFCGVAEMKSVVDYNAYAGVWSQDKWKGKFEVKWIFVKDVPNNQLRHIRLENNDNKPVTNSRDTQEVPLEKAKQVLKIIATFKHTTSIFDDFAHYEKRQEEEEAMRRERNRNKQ

[12] = target: T7, NOVA2(1-2) (Homo sapiens, UniProt Q9UNW9)
T7 sequence: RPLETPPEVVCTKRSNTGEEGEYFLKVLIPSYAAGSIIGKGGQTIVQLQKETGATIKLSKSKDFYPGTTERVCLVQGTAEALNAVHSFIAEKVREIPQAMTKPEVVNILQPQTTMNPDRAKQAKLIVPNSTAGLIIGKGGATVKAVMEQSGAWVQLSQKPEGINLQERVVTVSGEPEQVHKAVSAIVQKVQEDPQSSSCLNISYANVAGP

[13] = target: T8, SFRS4 (Homo sapiens, UniProt Q08170)
T8 sequence: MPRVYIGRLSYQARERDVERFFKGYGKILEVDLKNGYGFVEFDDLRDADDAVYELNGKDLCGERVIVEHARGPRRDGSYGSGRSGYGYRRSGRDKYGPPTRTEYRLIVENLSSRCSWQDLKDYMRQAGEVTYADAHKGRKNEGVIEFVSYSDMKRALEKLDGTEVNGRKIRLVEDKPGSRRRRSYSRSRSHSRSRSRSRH

[14] = target: PRPF8 (Homo sapiens, UniProt Q6P2Q9)
PRPF8, sequence (Q6P2Q9 965-1100): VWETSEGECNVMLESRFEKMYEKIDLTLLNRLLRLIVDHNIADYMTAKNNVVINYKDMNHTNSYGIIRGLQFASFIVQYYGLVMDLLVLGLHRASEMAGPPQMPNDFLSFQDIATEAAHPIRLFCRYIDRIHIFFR

[15] = target: ADAD1 (Homo sapiens, UniProt Q96M93)
ADAD1, sequence (Q96M93 77-182): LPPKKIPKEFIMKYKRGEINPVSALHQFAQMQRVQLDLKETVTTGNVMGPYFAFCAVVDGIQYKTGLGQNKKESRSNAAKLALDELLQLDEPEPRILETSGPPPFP

[16] = target: T9, SFRS5 (Homo sapiens, UniProt Q13243)
T9 sequence: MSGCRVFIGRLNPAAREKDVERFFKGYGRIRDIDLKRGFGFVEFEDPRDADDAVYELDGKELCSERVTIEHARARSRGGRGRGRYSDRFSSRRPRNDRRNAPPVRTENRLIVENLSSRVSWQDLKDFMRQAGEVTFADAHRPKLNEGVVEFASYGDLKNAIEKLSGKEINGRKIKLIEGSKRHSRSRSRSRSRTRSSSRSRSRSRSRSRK

[17] = target: T10, ANKHD1 (Homo sapiens, UniProt Q8IWZ3)
T10 sequence: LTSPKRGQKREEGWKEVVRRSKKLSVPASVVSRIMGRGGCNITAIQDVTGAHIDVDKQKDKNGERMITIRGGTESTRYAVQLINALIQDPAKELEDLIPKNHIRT

[18] = target: T11, RBM34 (Homo sapiens, UniProt P42696)
T11 sequence: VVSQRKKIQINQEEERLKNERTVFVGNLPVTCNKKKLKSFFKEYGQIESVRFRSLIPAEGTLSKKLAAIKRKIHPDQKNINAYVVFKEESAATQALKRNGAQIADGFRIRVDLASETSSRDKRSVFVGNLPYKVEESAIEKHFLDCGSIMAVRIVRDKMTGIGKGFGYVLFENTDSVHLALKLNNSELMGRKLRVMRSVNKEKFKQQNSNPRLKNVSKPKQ

[19] = target: T12, RNPC2 (Homo sapiens, UniProt Q14498)
T12 sequence: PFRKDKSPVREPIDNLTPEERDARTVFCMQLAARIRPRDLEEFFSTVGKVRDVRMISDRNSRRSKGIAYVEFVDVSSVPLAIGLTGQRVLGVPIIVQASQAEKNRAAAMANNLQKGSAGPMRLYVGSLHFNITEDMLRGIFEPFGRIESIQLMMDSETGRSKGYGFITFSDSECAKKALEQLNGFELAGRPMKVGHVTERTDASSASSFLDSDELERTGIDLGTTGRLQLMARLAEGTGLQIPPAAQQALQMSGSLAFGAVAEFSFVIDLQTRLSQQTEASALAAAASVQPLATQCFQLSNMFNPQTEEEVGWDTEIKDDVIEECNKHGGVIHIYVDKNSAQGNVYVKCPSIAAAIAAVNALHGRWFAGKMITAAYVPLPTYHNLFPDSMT

[20] = target: T13, SON (Homo sapiens, UniProt P18583)
T13 sequence: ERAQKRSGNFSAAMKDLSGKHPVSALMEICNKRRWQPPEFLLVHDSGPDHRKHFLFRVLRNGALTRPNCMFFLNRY

RBM3, sequence (P98179 1-110): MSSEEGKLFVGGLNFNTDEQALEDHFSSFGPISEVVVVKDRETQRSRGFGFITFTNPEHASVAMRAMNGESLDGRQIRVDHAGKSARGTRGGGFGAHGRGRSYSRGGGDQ

Sequence	binding signal [1]	binding signal [2]	binding signal [3]	binding signal [4]	binding signal [5]	binding signal [6]	binding signal [7]	binding signal [8]	binding signal [9]	binding signal [10]	binding signal [11]	binding signal [12]	binding signal [13]	binding signal [14]	binding signal [15]	binding signal [16]	binding signal [17]	binding signal [18]	binding signal [19]	binding signal [20]
UAGCUUAUCAGACUGAUGUUGA	409 ± 132 fluorescence intensity	21.2 ± 2.33 fluorescence intensity	932 ± 115 fluorescence intensity	41.5 ± 2.43 fluorescence intensity	91.8 ± 5.98 fluorescence intensity	826.37 ± 0.587 fluorescence intensity	–	–	–	–	–	–	–	–	–	–	–	–	–	–
CAGUGCAAUGAUGAAAGGGCAU	1390 ± 40.6 fluorescence intensity	593 ± 12.6 fluorescence intensity	1280 ± 81.8 fluorescence intensity	797 ± 34.1 fluorescence intensity	451 ± 19.3 fluorescence intensity	1800 ± 20.8 fluorescence intensity	34 ± 2.81 fluorescence intensity	38.8 ± 4.95 fluorescence intensity	67.57 ± 0.354 fluorescence intensity	25.1 ± 9.81 fluorescence intensity	52.8 ± 5.03 fluorescence intensity	71.4 ± 9.69 fluorescence intensity	236 ± 1.78 fluorescence intensity	31.6 ± 16.2 fluorescence intensity	44.5 ± 2.96 fluorescence intensity	151 ± 10.5 fluorescence intensity	27.3 ± 0.926 fluorescence intensity	102 ± 9.41 fluorescence intensity	–	–
UGAGGUAGUAGGUUGUAUGGUU	1642 ± 12.9 fluorescence intensity	930 ± 19.2 fluorescence intensity	1640 ± 102 fluorescence intensity	1040 ± 52.8 fluorescence intensity	958 ± 40.9 fluorescence intensity	1440 ± 338 fluorescence intensity	45.27 ± 0.0778 fluorescence intensity	62 ± 3.02 fluorescence intensity	151 ± 4.54 fluorescence intensity	25.6 ± 0.417 fluorescence intensity	117 ± 1.29 fluorescence intensity	26.8 ± 4.61 fluorescence intensity	206 ± 51.4 fluorescence intensity	22 ± 1.98 fluorescence intensity	97.885 ± 0.0354 fluorescence intensity	155 ± 8.02 fluorescence intensity	53.6 ± 1.31 fluorescence intensity	153 ± 25.5 fluorescence intensity	43.3 ± 11.8 fluorescence intensity	23.9 ± 4.74 fluorescence intensity
UGAGGUAGUAGGUUGUAUAGUU	669 ± 18.7 fluorescence intensity	356 ± 13.4 fluorescence intensity	1130 ± 28.7 fluorescence intensity	208 ± 90.3 fluorescence intensity	232 ± 2.04 fluorescence intensity	867 ± 9.01 fluorescence intensity	22.1 ± 0.665 fluorescence intensity	–	40.73 ± 0.318 fluorescence intensity	22.6 ± 1.88 fluorescence intensity	30 ± 0.891 fluorescence intensity	–	20.4 ± 3.62 fluorescence intensity	25.3 ± 8.73 fluorescence intensity	23.1 ± 6.46 fluorescence intensity	–	21.6 ± 2.06 fluorescence intensity	40.9 ± 12.8 fluorescence intensity	–	–
UGAGGUAGUAGGUUGUGUGGUU	1550 ± 33.7 fluorescence intensity	858 ± 19.2 fluorescence intensity	1430 ± 37.1 fluorescence intensity	1046 ± 4.09 fluorescence intensity	1030 ± 108 fluorescence intensity	1610 ± 44.5 fluorescence intensity	50.2 ± 0.997 fluorescence intensity	50.1 ± 2.09 fluorescence intensity	230 ± 23.8 fluorescence intensity	28.3 ± 5.26 fluorescence intensity	129 ± 9.2 fluorescence intensity	40.2 ± 2.14 fluorescence intensity	339 ± 8.46 fluorescence intensity	–	157 ± 3.28 fluorescence intensity	215 ± 3.13 fluorescence intensity	101 ± 1.94 fluorescence intensity	228 ± 3.75 fluorescence intensity	80.9 ± 8.52 fluorescence intensity	24.3 ± 4.36 fluorescence intensity
AGAGGUAGUAGGUUGCAUAGUU	2295 ± 10 fluorescence intensity	1310 ± 32.6 fluorescence intensity	1980 ± 164 fluorescence intensity	1390 ± 35.5 fluorescence intensity	817 ± 64.4 fluorescence intensity	2569 ± 8.99 fluorescence intensity	36.3 ± 3 fluorescence intensity	23.2 ± 2.64 fluorescence intensity	152 ± 6.66 fluorescence intensity	21.6 ± 3.36 fluorescence intensity	60.7 ± 7.12 fluorescence intensity	151 ± 5.8 fluorescence intensity	238 ± 11.7 fluorescence intensity	–	65 ± 1.55 fluorescence intensity	151 ± 12.7 fluorescence intensity	37.7 ± 0.622 fluorescence intensity	148 ± 10.7 fluorescence intensity	27 ± 3 fluorescence intensity	20.1 ± 1.45 fluorescence intensity
